High-throughput results deposited in PubChem BioAssay by National Center for Advancing Translational Sciences (NCATS).
Rows were chosen to be rich in hits. Some 11% of all compounds tested hit in one or more screens of this group.
Sm TGR block: blocks Schistosoma mansoni thioredoxin glutathione reductase. Q962Y6. hit rate 3% among 360,000. purified TGR, DTNB reduction, TNB absorbance 405 nm. Potency, µM (series often up to 114 µM), usual class: inhibitors; note: nearly all actives have a fitted effect of over 60% in size
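TGR 20 nM + NADPH 100 uM (dispensed conc.), cpd preinc 15 min RT; start with NADPH (500 uM addition) then DTNB (15 mM addition). Kinetic TNB absorbance, 405 nm filter. Four-parameter Hill fit across titration.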
Pf growth 96h: P. falciparum growth inhibition at 96 hours; P. falciparum luciferase reporter growth, 96 h; Potency, µM (top dose mostly 28.7 µM), usual class: inhibitors; hit rate 6.9% among 320,000; AID 504834
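Delayed-death screen, second-generation endpoint: infected erythrocytes, 2% hematocrit, 0.05% parasitemia final; 96 hours at 37 C, 5% CO2; luciferase detection reagent; luminescence decrease equals reduced growth.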
AMA1 RON2 block: AMA1-RON2 (P. falciparum) interaction inhibition. AlphaScreen AMA1-biotinylated RON2 peptide binding. Potency, µM (titrated, usually from 58.2 µM), actives largely listed as inhibitors. hit rate 0.2% among 360,000. AID 720542; note: nearly all actives have a fitted effect of over 45% in size
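AMA1 (3D7) with his tag at 25 nM final met compounds first, then biotinylated RON2 peptide at 25 nM; detection used donor plus acceptor beads, 10 µg/mL apiece, read by AlphaScreen after 30 min at room temperature.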
Pf growth 48h: inhibits P. falciparum growth in the first generation, 48 h; AID 504832; Potency, µM (titrated, usually from 28.7 µM), hits mostly inhibitors; P. falciparum luciferase growth in erythrocytes, 48 h; hit rate 5.9% among 310,000
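Firefly luciferase activity from engineered P. falciparum reports growth; inhibitors lower the luminescent signal. Cultures contained 2% hematocrit erythrocytes at 0.1% final parasitemia.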
NS1 inh: inhibitors of influenza NS1 protein function; Potency, µM (doses to about 46.1 µM); hit rate 0.4% among 270,000; calls by dose curve; note: actives are rising curves; nearly all actives have a fitted effect of over 50% in size
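OD600 was taken as the measure of yeast growth restored by compound in an NS1-expressing S. cerevisiae strain. Cells had been washed out of glucose medium and diluted 1:100 into galactose -URA medium, pH 6.0.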
Numbers stand for hits; n = inactive; u = inconclusive; x = not tested or not shown; [ ] = dose if it differs, or a comment. Unless noted, calls come from the whole dose curve; as a rule, active = well fitted curve in the direction sought with a large enough effect; inconclusive = small, poorly fitted or top-dose-only effect, or another doubt; inactive = no such curve, though single readings can be large; an effect the other way counts as inactive or inconclusive.

SMILES | Sm TGR block | Pf growth 96h | AMA1 RON2 block | Pf growth 48h | NS1 inh
Cc1cc(N/N=C/c2ccc(O)cc2O)nc(-n2nc(C)cc2C)n1 | n | u | n | 1.9µM | n
Cc1ccc(NC(=O)Cn2ncc(Cl)c(Cl)c2=O)cc1S(=O)(=O)N1CCCCC1 | 8.9µM | u | n | u | x
O=C(O)c1ccccc1C(=O)c1ccc(N2CCCC2)c([N+](=O)[O-])c1 | n | 11.7µM | n | n[1.15 µM] | n
CCCCCOc1ccc(C(=O)CCC(=O)NC(C)c2ccc(S(N)(=O)=O)cc2)cc1 (centres undefined) | x | x | n | x | x
O=C(NCCO)c1cccc2c1C(=O)c1ccccc1-2 | n | n | n | n | n
CCc1ccccc1S(=O)(=O)Cc1ccc(C(=O)NCC2CCCO2)o1 (centres undefined) | 39.8µM | n | n | n | n
CC(OC(=O)c1ccc(NC(=O)CC#N)cc1)C(=O)NC(=O)NC1CCCCC1 (centres undefined) | n | u | n | n | n
Cc1noc(C)c1S(=O)(=O)NCCCN1CCN(Cc2ccccc2)CC1 | n | 4.7µM | x | n | n
COc1ccc(Br)cc1CN(C)C(=O)Cc1ccc(OC)c(S(=O)(=O)N2CCOCC2)c1 | n | 6.6µM | n | u | x
C=CCN1CCc2cccc3c2[C@H]1Cc1ccc(O)c(O)c1-3 | 1.58µM | n | n | u | n
CCCC(O)(c1ccc(OC)cc1)C(CN1CCOCC1)c1ccc(Cl)cc1 (centres undefined) | n | n | n | u | n
CCCCN(CC)S(=O)(=O)c1ccc2c(c1)n(C)c(=O)c(=O)n2C | n | n | n | n | n
COc1ccc(S(=O)(=O)N2CCCN(CC(=O)Nc3ccccc3F)CC2)cc1 | n | n | n | n | n
O=C(Nc1cc(S(=O)(=O)N2CCOCC2)ccc1N1CCOCC1)c1ccc(S(=O)(=O)N2CCCCC2)cc1 | n | u | n | 11.7µM | n
CCOc1ncccc1C(=O)N1CCN(S(=O)(=O)c2ccc(Br)cc2Cl)CC1 | n | u | n | n | x
CC1=NC(Nc2nc(C)c3ccccc3n2)=NC(C)(C)C1 | 25.1µM | u | n | u | n
COc1ccc(CCNc2cc(C)nc3c(-c4ccccc4OC)cnn23)cc1OC | n | u | n | 13µM | n
COc1cc(C(=O)O/N=C(\N)c2ccncc2)cc(OC)c1OC | n | u | n | 9.28µM | n
COc1ccc(C2=NO[C@@H]3C(=O)N(C4CCCCC4)C(=O)[C@H]23)cc1OC | n | u | n | n | n
CN(C)S(=O)(=O)c1ccc2c(c1)C(=NO)c1cc(S(=O)(=O)N(C)C)ccc1-2 | n | 2.6µM | n | n | n
CC1CN(C(=O)c2ccc(C(=O)c3ccccc3)cc2)CC(C)O1 (centres undefined) | n | u | n | n | n
COc1ccc(CCNC(=O)CSc2nc(O)c(CC(C)C)c(=O)[nH]2)cc1OC | n | n | n | n | n
C=C(C)c1cccc(C(C)(C)NC(=O)N2CCN(C(=O)OCC)CC2)c1 | x | x | n | x | x
Cc1cc(OCC(=O)Nc2ccc(N3CCN(C(=O)c4ccco4)CC3)cc2)cc(C)c1Cl | n | u | n | 9.28µM | n
Cc1cc(C(=O)Oc2cccnc2)ccc1[N+](=O)[O-] | n | 3.7µM | n | n | n
SMILES | Sm TGR block | Pf growth 96h | AMA1 RON2 block | Pf growth 48h | NS1 inh
COc1ccc(S(=O)(=O)N2CCCN(C)CC2)cc1 | 39.8µM | n | n | n | n
Cc1cc(-c2ccc(C)c(S(=O)(=O)NCCCN3CCN(c4ccccc4)CC3)c2)on1 | n | u | n | u | n
O=C(Nc1cc([N+](=O)[O-])ccc1Cl)c1cccnc1 | n | u | n | n | n
CCC(CO)Oc1cc(NC(=O)c2ccc([N+](=O)[O-])cc2)c2ncn(C(C)C)c2c1 (centres undefined) | x | x | n | x | x
CCn1cc(/C=N\NC(=O)c2ccc3c(c2)c(C)c(C)n3Cc2ccccc2)c(C)n1 | n | 10µM | n | x | n
CCCOC(=O)/C(=C\C=C\c1ccco1)NC(=O)c1ccccc1 | 8.9µM | n | n | n | x
O=c1[nH]cc(O)c(=O)[nH]1 | n | n | n | n | n
O=C(CCNS(=O)(=O)c1ccccc1C(F)(F)F)NC1CCCCCC1 | n | n | n | n | x
COc1cccc(-c2nnc(SCC(=O)N(C(C)C)C(C)C)o2)c1 | u | n | n | n | n
CN(C)S(=O)(=O)c1cccc(NC(=S)N/N=C/c2cc(Br)ccc2O)c1 | n | u | n | 2.1µM | n
CSCCC(NS(=O)(=O)c1ccc2[nH]c(=O)c(=O)[nH]c2c1)C(=O)O (centres undefined) | n | n | n | n | n
N#C/C(=C(/O)c1ccco1)c1nc2ccccc2s1 | n | n | n | n | n
CC1Cc2cc(S(=O)(=O)N3CCN(C)CC3)ccc2N1C(=O)C1CC1 (centres undefined) | n | 5.86µM | n | u | n
CC(C)OCCCN1CC(=O)N2C(c3cccc([N+](=O)[O-])c3)c3[nH]c4ccccc4c3C[C@H]2C1=O (some centres undefined) | n | u | n | 8.3µM | n
COc1ccc(NC(=O)CNCc2ccc(Cl)cc2)cc1S(=O)(=O)N1CCOCC1 | x | x | n | x | x
COc1cccc(/C=C/C(=C2/C(=O)N(c3ccccc3)N=C2C)c2ccccc2)c1OC | n | u | n | n | n
COc1ccc(S(=O)(=O)N2CCN(CC(=O)Nc3cc(Cl)ccc3Cl)CC2)cc1 | n | n | n[11.6 µM] | n | x
COc1ccc(C(=O)Nc2ccnn2C2CCN(C(C)CSC)CC2)cc1 (centres undefined) | n | 2.94µM | n | n | n
O=C1c2ccccc2NC(c2c(Cl)cccc2Cl)N1Cc1ccccc1 (centres undefined) | n | n | n | 13µM | u
CCCC12CN3CCN(CC(C3)/C1=N\NC(=O)c1ccc(C(C)(C)C)cc1)C2 | n | n | n | n | n
COc1ccc2c(c1)sc(=NC(=O)CS(=O)(=O)c1ccc(F)cc1)n2C | n | 4.15µM | n | 9.28µM | x
CC(C)(c1ccccc1)c1ccc(OCC(O)CN2CCCC2)cc1 (centres undefined) | n | n | n | 13µM | n
COc1ccc(S(=O)(=O)N2CCN(C3Cc4ccccc4C3)CC2)cc1 | n | 10.4µM | n | n | n
CC1CCN(Cc2c(O)ccc3c2O/C(=C\c2ccco2)C3=O)CC1 | 1µM | 10.4µM | u | 14.7µM | 8.91µM
O=C(C1=C[C@@H](c2ccc(C(F)(F)F)cc2)C[C@@H](OCCCCO)O1)N1CCN(Cc2ccc3c(c2)OCO3)CC1 | u | 9.3µM | n | u | n
COc1ccc(NC(=O)Cc2ccc(Cl)cc2)cc1S(=O)(=O)N1CCCCC1 | n | 10µM | n | u | x
COc1ccc(-c2cc(-c3ccccc3)nc(SCC(=O)Nc3nccs3)c2C#N)cc1 | n | u | n[2.32 µM] | n | n
CCOc1ccc(C(O)(CCC(C)C)C(CN2CCOCC2)c2ccccc2)cc1 (centres undefined) | n | n | n | 7.4µM | n
CCCCC(O)(c1ccc(F)cc1)C(CN1CCOCC1)c1ccc(Cl)cc1 (centres undefined) | n | n | n | 1.9µM | n
O=C(CNCc1cccnc1)Nc1cc(C(F)(F)F)ccc1N1CCOCC1 | n | u | n | u | n
